# Experimental data as given in PubChem BioAssay AID1159580 (chemical genetic matrix, 2015).
# Where “and” joins values, the source holds several entries; their conditions need not be identical. Equal values may be shown once. Among all 5,500 compounds or so, about 2,000 (36%) were called active. Inconclusive results (about 18%) are left out. The list shows a part of the results. A number with no mark means an inactive call. Cut-off read from the data, not from the text of the source: active = normalized growth mostly below about 0.91 (no sharp cut-off); inconclusive = no clear call, values can overlap the other calls; inactive = mostly above about 0.92.
# Experiment: chemical genetic growth profiling, strain panel (AID 1159580);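 note: tested at 20 µM; growth read once vehicle control cultures reached saturation at 30 °C; 1 = growth at the plate median or of vehicle wells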
# Conditions: S. cerevisiae deletion strains, growth OD
smiles,measurement,setting,value
CC(C)=CCCC1(C)C=Cc2c(O)c3c(c(CC=C(C)C)c2O1)OC12C(=CC4CC1C(C)(C)OC2(C/C=C(/C)C(=O)O)C4O)C3=O (stereo unspecified),normalized growth,"locus YBR021W, strain FUR4, stronger effect = lower value",1.02
same,normalized growth,"locus YBR229C, strain ROT2, stronger effect = lower value",0.947
same,normalized growth,"locus YCL029C, strain bik1, stronger effect = lower value",0.946
same,normalized growth,"locus YDL035C, strain GPR1, stronger effect = lower value",0.953
same,normalized growth,"locus YDL074C, strain BRE1, stronger effect = lower value",1.03
same,normalized growth,"locus YDL101C, strain DUN1, stronger effect = lower value",0.944
same,normalized growth,"locus YDL134C, strain PPH21, stronger effect = lower value",0.949
same,normalized growth,"locus YDL185W, strain tfp1, stronger effect = lower value",0.955
same,normalized growth,"locus YDL192W, strain arf1, stronger effect = lower value",0.945
same,normalized growth,"locus YDR101C, strain arx1, stronger effect = lower value",0.929
same,normalized growth,"locus YDR162C, strain NBP2, stronger effect = lower value",0.862
same,normalized growth,"locus YDR318W, strain mcm21, stronger effect = lower value",0.931
same,normalized growth,"locus YDR388W, stronger effect = lower value",0.942
same,normalized growth,"locus YDR502C, strain sam2, stronger effect = lower value",0.917 (active)
same,normalized growth,"locus YER110C, stronger effect = lower value",0.952
same,normalized growth,"locus YER155C, strain BEM2, stronger effect = lower value",1.01
same,normalized growth,"locus YER167W, strain BCK2, stronger effect = lower value",0.995
same,normalized growth,"locus YGL078C, strain dbp3, stronger effect = lower value",0.967
same,normalized growth,"locus YGL086W, strain mad1, stronger effect = lower value",0.925 (active)
same,normalized growth,"locus YGL248W, strain PDE1, stronger effect = lower value",0.946
same,normalized growth,"locus YGR078C, strain PAC10, stronger effect = lower value",1.01
same,normalized growth,"locus YGR135W, strain pre9, stronger effect = lower value",1
same,normalized growth,"locus YGR252W, strain gcn5, stronger effect = lower value",1.06
same,normalized growth,"locus YHR030C, strain SLT2, stronger effect = lower value",0.983 and 0.976
same,normalized growth,"locus YHR079C, strain IRE1 (second series), stronger effect = lower value",0.944
same,normalized growth,"locus YHR079C, strain IRE1, stronger effect = lower value",0.971
same,normalized growth,"locus YHR094C, strain hxt1, stronger effect = lower value",0.958
same,normalized growth,"locus YHR129C, strain ARP1, stronger effect = lower value",0.955
same,normalized growth,"locus YHR200W, strain rpn10, stronger effect = lower value",0.938
same,normalized growth,"locus YIL066C, strain RNR3, stronger effect = lower value",0.924
same,normalized growth,"locus YIL073C, strain SPO22, stronger effect = lower value",1.06
same,normalized growth,"locus YIL125W, strain kgd1, stronger effect = lower value",0.936
same,normalized growth,"locus YIR030C, strain dcg1, stronger effect = lower value",0.966
same,normalized growth,"locus YJL095W, strain BCK1, stronger effect = lower value",0.938 and 0.988
same,normalized growth,"locus YJL134W, strain LCB3, stronger effect = lower value",0.976
same,normalized growth,"locus YJL168C, strain set2, stronger effect = lower value",0.99
same,normalized growth,"locus YJL187C, strain SWE1 (second series), stronger effect = lower value",0.929
same,normalized growth,"locus YJR043C, strain POL32, stronger effect = lower value",0.963
same,normalized growth,"locus YJR066W, strain TOR1, stronger effect = lower value",0.949
same,normalized growth,"locus YKL009W, strain mrt4, stronger effect = lower value",0.953
same,normalized growth,"locus YKL068W, stronger effect = lower value",0.98
same,normalized growth,"locus YKL085W, strain MDH1 (second series), stronger effect = lower value",0.962
same,normalized growth,"locus YKL085W, strain MDH1, stronger effect = lower value",0.962
same,normalized growth,"locus YKR001C, strain vps1, stronger effect = lower value",0.849 (active)
same,normalized growth,"locus YLR039C, strain RIC1, stronger effect = lower value",0.883
same,normalized growth,"locus YLR058C, strain SHM2, stronger effect = lower value",0.931
same,normalized growth,"locus YLR102C, strain apc9, stronger effect = lower value",0.966
same,normalized growth,"locus YLR113W, strain HOG1, stronger effect = lower value",0.911
same,normalized growth,"locus YLR268W, strain sec22, stronger effect = lower value",0.883 (active)
same,normalized growth,"locus YLR330W, strain CHS5, stronger effect = lower value",0.991
same,normalized growth,"locus YLR371W, strain rom2, stronger effect = lower value",0.964
same,normalized growth,"locus YLR418C, strain cdc73, stronger effect = lower value",0.787 (active)
same,normalized growth,"locus YML016C, strain PPZ1, stronger effect = lower value",0.963
same,normalized growth,"locus YML032C, strain rad52, stronger effect = lower value",0.945
same,normalized growth,"locus YML124C, strain tub3, stronger effect = lower value",0.952
same,normalized growth,"locus YMR078C, strain ctf18, stronger effect = lower value",0.967
same,normalized growth,"locus YMR223W, strain ubp8, stronger effect = lower value",0.956
same,normalized growth,"locus YMR263W, strain SAP30, stronger effect = lower value",0.971
same,normalized growth,"locus YMR307W, strain GAS1, stronger effect = lower value",1.03
same,normalized growth,"locus YNL067W, strain RPL9B, stronger effect = lower value",0.985
same,normalized growth,"locus YNL128W, strain TEP1, stronger effect = lower value",0.921
same,normalized growth,"locus YNL183C, strain NPR1, stronger effect = lower value",0.917
same,normalized growth,"locus YNL233W, strain BNI4, stronger effect = lower value",1.02
same,normalized growth,"locus YNL250W, strain rad50, stronger effect = lower value",0.951
same,normalized growth,"locus YNL271C, strain bni1, stronger effect = lower value",0.947
same,normalized growth,"locus YNL298W, strain CLA4, stronger effect = lower value",0.955
same,normalized growth,"locus YNL307C, strain MCK1, stronger effect = lower value",0.72 (active)
same,normalized growth,"locus YNL322C, strain KRE1, stronger effect = lower value",0.986
same,normalized growth,"locus YNR052C, strain pop2, stronger effect = lower value",0.961
same,normalized growth,"locus YOL012C, strain htz1",0.366
same,normalized growth,"locus YOL147C, strain pex11, stronger effect = lower value",0.97
same,normalized growth,"locus YOR061W, strain CKA2, stronger effect = lower value",0.924
same,normalized growth,"locus YOR069W, strain VPS5, stronger effect = lower value",0.979
same,normalized growth,"locus YOR136W, strain idh2, stronger effect = lower value",0.962
same,normalized growth,"locus YOR144C, strain elg1, stronger effect = lower value",0.966
same,normalized growth,"locus YOR184W, strain ser1, stronger effect = lower value",0.803 (active)
same,normalized growth,"locus YOR231W, strain MKK1, stronger effect = lower value",0.942
same,normalized growth,"locus YOR316C, strain cot1, stronger effect = lower value",0.956
same,normalized growth,"locus YPL055C, strain LGE1, stronger effect = lower value",0.949
same,normalized growth,"locus YPL241C, strain CIN2, stronger effect = lower value",0.98
same,normalized growth,"locus YPL256C, strain CLN2, stronger effect = lower value",0.955
same,normalized growth,"locus YPR119W, strain clb2, stronger effect = lower value",0.966
same,normalized growth,"locus YPR141C, strain kar3, stronger effect = lower value",0.954
same,normalized growth,"locus YPR163C, strain tif3, stronger effect = lower value",0.909 (active)
same,normalized growth,"locus YPR167C, strain met16, stronger effect = lower value",0.984
same,normalized growth,"strain wtn01, stronger effect = lower value",0.911
